The list is not random: actives were taken first. Their share in the collection is about 0.53%.
GLS inh – inhibitors of human glutaminase (GLS). O94925. GLS enzymatic activity, qHTS titration. Potency, µM (highest dose often 45.5 µM), inactives show at the top dose activity change, negative = inhibition, most hits filed as inhibitors. 410,000 tested, 0.21% active. AID 624170; note: potency is the fitted concentration of half-maximal effect
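Human kidney-isoform GLS in 45 mM KH2PO4 pH 8.2, 0.02% Tween-20, with compound, started with 1mM L-Glutamine (added stock). Glutamate oxidase/HRP/Amplex red coupled fluorescence read at start and after 30 min at RT.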
PGK inhibitor – T. brucei PGK inhibition | PGK/GAPDH coupled, Kinase-Glo luminescence, 60 min | P07378 | Potency, µM (top dose mostly 57.5 µM), inactives show top-dose activity change, negative = inhibition, hits mostly inhibitors | 380,000 tested, 0.043% active; note: potency is the fitted concentration of half-maximal effect; nearly all actives have a fitted effect of over 60% in size
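Luminescent ATP detection (Kinase-Glo Plus) follows a 60-minute room-temperature incubation, with wells lacking PGK as controls. Buffer: 100 mM TEA (pH 7.6), 5 mM MgCl2, 0.01% Tween-20. Coupling enzyme GAPDH (100 nM final) supplies unstable 1,3-BPG in-well.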
USP1-UAF1 inh – inhibitors of human USP1/UAF1 deubiquitinase. O94782. 390,000 tested, 0.23% active. Potency, µM (highest dose often 57.1 µM), without a hit: top-dose activity change, negative = inhibition, hits mostly inhibitors. recombinant USP1/UAF1, Ub-Rhodamine cleavage fluorescence; note: potency is the fitted concentration of half-maximal effect; nearly all actives have a fitted effect of over 60% in size
Target sequence (O94782 whole entry, looked up): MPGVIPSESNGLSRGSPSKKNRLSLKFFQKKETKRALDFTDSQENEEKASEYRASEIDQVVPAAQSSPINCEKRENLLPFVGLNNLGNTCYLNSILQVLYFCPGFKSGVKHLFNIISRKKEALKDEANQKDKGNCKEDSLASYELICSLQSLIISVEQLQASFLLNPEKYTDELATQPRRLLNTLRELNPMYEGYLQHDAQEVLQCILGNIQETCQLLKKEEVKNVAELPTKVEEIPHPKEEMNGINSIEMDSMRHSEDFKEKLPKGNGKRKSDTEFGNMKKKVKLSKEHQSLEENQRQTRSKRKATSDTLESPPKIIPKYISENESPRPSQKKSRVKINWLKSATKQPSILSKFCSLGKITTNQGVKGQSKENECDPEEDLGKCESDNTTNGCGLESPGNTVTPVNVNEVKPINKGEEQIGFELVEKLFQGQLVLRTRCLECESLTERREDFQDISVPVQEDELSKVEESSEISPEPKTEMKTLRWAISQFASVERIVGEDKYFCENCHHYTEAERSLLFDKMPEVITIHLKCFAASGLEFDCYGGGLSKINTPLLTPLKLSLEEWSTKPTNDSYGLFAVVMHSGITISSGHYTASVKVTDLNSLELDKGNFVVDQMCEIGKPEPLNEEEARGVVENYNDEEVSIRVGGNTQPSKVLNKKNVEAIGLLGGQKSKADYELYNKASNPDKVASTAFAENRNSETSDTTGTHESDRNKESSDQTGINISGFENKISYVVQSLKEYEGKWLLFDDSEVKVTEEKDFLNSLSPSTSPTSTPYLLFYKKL
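USP1/UAF1 complex at 1 nM was preincubated with compound for 15 min at room temperature, then Ub-Rho substrate (150nM final) was added. Fluorescence (480/540 nm) was read kinetically, 6 reads every 60 seconds.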
PI4K2A inh – inhibitors of human PI4K2A | Q9BTU6 | purified PI4K2A, ADP-Glo luminescence, 1 h; hits give low values | activity change, negative = inhibition, % at 76.9 µM | 420,000 tested, 0.13% active; in the data active = activity change below about -50%; inconclusive = mostly about -30% to -49%;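 note: -100% = wells without enzyme as full effect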
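ADP-Glo luminescence measured ADP generated by PI4K2A enzyme (4 ug/mL before mixing) with 1.2 mM PI substrate (pre-mix) and 300 microM ATP (pre-mix). Tris pH7.5 buffer with MgCl2, Triton X-100; 1 h reaction at ambient temperature.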
The depositor's hits bear a star; ? = inconclusive; nt = no result shown; ! = not confirmed by another sample; [ ] = another dose, or the depositor's remark. Unless noted, calls come from the whole dose curve; as a rule, active = well fitted curve in the direction sought with a large enough effect; inconclusive = small, poorly fitted or top-dose-only effect, or another doubt; inactive = no such curve, though single readings can be large; an effect the other way counts as inactive or inconclusive. Unless noted, % is set by controls: 0 for no effect and ±100 for the full control effect.

SMILES	GLS inh	PGK inhibitor	USP1-UAF1 inh	PI4K2A inh
CCC(N)CCc1c[nH]c2ccccc12 (stereo not given)	52%[99.4 µM]	nt	nt	nt
CCCNC(=O)c1c(N)n(CC2CCCO2)c2nc3ccccc3nc12 (stereo not given)	2%	4%	?	-9
CC(C)OCCCNC(=O)c1c(N)n(CC2CCCO2)c2nc3ccccc3nc12 (stereo not given)	-1%	9%[11.5 µM]	28µM*	?
CC[C@H](OC(C)=O)C(C[C@H](C)NC)(c1ccccc1)c1ccccc1	5%[99.4 µM]	nt	nt	nt
CCC(=O)OC1[C@@H](N2CCCCC2)C[C@H]2[C@@H]3CC[C@H]4C[C@H](OC(C)=O)[C@@H](N5CCCCC5)C[C@]4(C)[C@H]3CC[C@]12C (stereo not given in full)	0%	nt	nt	nt
COc1ccc(CN2C(=O)NC(=O)/C(=C\c3ccco3)C2=O)cc1	-5%	?	?	-24
ClCCN(CCCl)c1ccc(C=NNc2ncccn2)cc1	11%	13%	?	-3
NCCc1cc(O)c(O)cc1O	10µM*!	-21%	?	?
CCCCNC(=O)c1c(N)n(Cc2ccc3c(c2)OCO3)c2nc3ccccc3nc12	-1%	nt	28µM*	-7
C[N+]1(CCF)[C@@H]2CC[C@@H]1CC(OC(=O)C(O)(c1ccccc1)c1ccccc1)C2 (stereo not given in full)	13%	nt	nt	nt
COc1cccc2c1C(=O)c1c(O)c3c(c(O)c1C2=O)C[C@@](O)(C(=O)CO)C[C@@H]3O[C@H]1C[C@H](N)[C@H](OC2CCCCO2)[C@H](C)O1 (stereo not given in full)	16µM*	nt	nt	nt
c1ccc(N2CCNCC2)cc1	nt	nt	nt	3
Cc1ccccc1N1C(=O)NC(=O)/C(=C\c2ccc3c(c2)CCCN3Cc2ccccc2)C1=O	?	-9%	?	-19
CC(=O)c1ccc2c(c1)C1C(Cl)C(Sc3ccccc3[N+](=O)[O-])CC1C(C(=O)O)N2 (stereo not given)	-4%	?	-23%	-20
CCC(C)C(C)(COC(N)=O)COC(N)=O (stereo not given)	nt	nt	nt	5
COc1cc(OC)c(OC)cc1/C=C1/C(=O)NC(=O)N(Cc2ccccc2)C1=O	8%	-1%	-3%	-53*
COc1ccc(CN2C(=O)NC(=O)/C(=C/c3ccc([N+](=O)[O-])s3)C2=O)cc1	-22%	?	35µM*	-22
C[C@]12Cc3cn[nH]c3C[C@@H]1CC[C@@H]1[C@@H]2CC[C@@]2(C)[C@H]1CC[C@]2(C)O	nt	nt	nt	2
O=C1NC(=S)N(c2ccccc2)C(=O)/C1=C/c1ccco1	?	7.9µM*	?	?
COc1cccc2c1C(=O)c1c(O)c3c(c(O)c1C2=O)C[C@@](O)(C(=O)CO)CC3OC1CC(N2CCOC(OC)C2)C(O)C(C)O1 (stereo not given in full)	nt	nt	nt	-11
CCCCCc1cc(O)c2c(c1)OC(C)(C)c1ccc(C)cc1-2	-7%	nt	nt	nt
CC1=NCCc2c1[nH]c1cc(O)ccc21	110%	-3%	25µM*	4
O=C1NC(=O)N(Cc2ccccc2)C(=O)/C1=C/C=C/c1ccco1	8%	-5%	-30%	?
CC(C)(N)Cc1ccccc1Cl	nt	nt	nt	1
CCCCn1c(N)c(C(=O)OCCOC)c2nc3ccccc3nc21	0%	-3%	-3%	-1
SMILES	GLS inh	PGK inhibitor	USP1-UAF1 inh	PI4K2A inh
CCCCn1c(NC(=O)c2ccco2)c(C(=O)OCC)c2nc3ccccc3nc21	-8%	-3%	25µM*	?
COc1cc(OC)c(OC)cc1/C=C1\C(=O)NC(=O)N(Cc2ccccc2)C1=O	8%	6%	-16%	-23
ClCCN(CCCl)c1ccc(C=Cc2ccncn2)cc1	-3%	-3%	25µM*	0
CC12CCC(=O)CC1CCC1C2CCC2(C)C1CCC2(C)O (stereo not given)	0%	nt	nt	nt
CCOc1cccc(N2C(=O)/C(=C/c3ccco3)C(=O)NC2=S)c1	?	?	-13%	-15
CCN1C(=O)C(=C/C=C/c2ccco2)C(=O)N(CC)C1=S	7.1µM*	?	?	-17
CC[N+]1(CC)CCC(OC(=O)C(O)(c2ccccc2)c2ccccc2)C1 (stereo not given)	nt	nt	nt	2
CC(C)N1C(=O)/C(=C/C=C/c2ccco2)C(=O)N(Cc2ccco2)C1=O	?	?	-4%	-59*
COCCCn1c(N)c(C(=O)NCCC(C)C)c2nc3ccccc3nc21	-11%	-8%	22µM*	?
CCCCNc1ccc(C(=O)OCCN(CC)CC)cc1	30%	nt	nt	-9
O=C1NC(=O)N(Cc2ccc(F)cc2)C(=O)/C1=C\c1ccc(N2CCCC2)cc1	1%	-3%	0%	-15
CN(C)[C@@H]1C(=O)C(C(N)=O)=C(O)[C@@]2(O)C(=O)C3=C(O)c4c(O)cccc4[C@@](C)(O)C3C[C@@H]12 (stereo not given in full)	-34%	-4%	-14%	-7
CN(C)[C@@H]1C(=O)C(C(N)=O)=C(O)[C@@]2(O)C(=O)C3=C(O)c4c(O)cccc4[C@@](C)(O)[C@H]3[C@H](O)[C@@H]12	7.1µM*	?	?	-63*!
C=CCN1C(=O)NC(=O)/C(=C\c2ccc(-c3ccccc3[N+](=O)[O-])o2)C1=O	18µM*	-1%	-8%	-19
O=c1[nH]cc(N(CCCl)CCCl)c(=O)[nH]1	10%	nt	nt	-67*
CN(C)C1C(=O)C(C(N)=O)C(=O)C2(O)C(=O)C3C(=O)c4c(O)cccc4C(C)(O)C3C(O)C12 (stereo not given)	6.3µM*	nt	nt	nt
CCn1c(O)c(C=Nc2ccc(N3CCOCC3)cc2)c(=O)n(CC)c1=S	0%	-10%	18µM*	0
CC1(O)CCC2C3CCC4=CC(=O)CCC4(C)C3(F)C(O)CC21C (stereo not given)	11%	nt	nt	nt
CC(Cc1ccccc1)NCCCCl (stereo not given)	nt	nt	nt	2
O=C1NC(=O)N(Cc2ccc(F)cc2)C(=O)/C1=C\c1ccc([N+](=O)[O-])s1	10%	-25%	28µM*	-15
Cc1cc(O)c2c(c1)C(=O)C13C(=C2O)C(=O)[C@H]2[C@@H](O)[C@@H]1[C@H]1[C@H](O)[C@@H]3C(=O)C3=C(O)c4c(O)cc(C)cc4C(=O)C312 (stereo not given in full)	62%	-9%	-25%	-75*
O=C(O)c1cccc2c1NC(C(=O)O)C1CC(Sc3ccccc3[N+](=O)[O-])C(Cl)C21 (stereo not given)	7.1µM*	11µM*	?	-23
O=C(O)c1cc(O)c(O)c(O)c1	10µM*	nt	nt	4
Cc1cc(C)cc(N2C(=O)/C(=C\c3ccc(N4CCN(C)CC4)o3)C(=O)NC2=S)c1	-5%	-1%	32µM*	-10
CCOC(=O)C1(c2ccccc2)CCN(CCc2ccc(N)cc2)CC1	nt	nt	nt	2
O=C1NC(=S)NC(=O)C1=Cc1ccc2c(c1)CCN2CCCCl	10µM*	?	-5%	?
